How the values were obtained:
Conditions in all cases: concentration: 1 μM, replicates: in singlicate; n = 1
CDK8 = system: CDK8
CDK9 = system: CDK9
CDKL1 = system: CDKL1
CDKL2 = system: CDKL2
CDKL3 = system: CDKL3
CDKL5 = system: CDKL5
CHEK1 = system: CHEK1
CHEK2 = system: CHEK2
CIT = system: CIT
CLK1 = system: CLK1
CLK2 = system: CLK2
CLK3 = system: CLK3
CLK4 = system: CLK4
CSF1R-autoinhibited = system: CSF1R-autoinhibited
CSF1R = system: CSF1R
CSK = system: CSK
CSNK1A1L = system: CSNK1A1L
CSNK1A1 = system: CSNK1A1
CSNK1D = system: CSNK1D
CSNK1E = system: CSNK1E
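Note: KINOMEscan kinase panel screen.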

| SMILES | %Inh (CDK8) [%] | %Inh (CDK9) [%] | %Inh (CDKL1) [%] | %Inh (CDKL2) [%] | %Inh (CDKL3) [%] | %Inh (CDKL5) [%] | %Inh (CHEK1) [%] | %Inh (CHEK2) [%] | %Inh (CIT) [%] | %Inh (CLK1) [%] | %Inh (CLK2) [%] | %Inh (CLK3) [%] | %Inh (CLK4) [%] | %Inh (CSF1R-autoinhibited) [%] | %Inh (CSF1R) [%] | %Inh (CSK) [%] | %Inh (CSNK1A1L) [%] | %Inh (CSNK1A1) [%] | %Inh (CSNK1D) [%] | %Inh (CSNK1E) [%] |
| --- | --- | --- | --- | --- | --- | --- | --- | --- | --- | --- | --- | --- | --- | --- | --- | --- | --- | --- | --- | --- |
| Cl.Cl.NC(CNC(=O)c1cc(Br)c(-c2ccnc3[nH]ccc23)s1)c1ccccc1 (stereo not drawn) [GSK1322949] | 60 | 15 | 12 | 26 | 0 | 5 | 0 | 46 | 98.1 | 90.9 | 88 | 73 | 91.5 | 7 | 29 | 0 | 47 | 87 | 89 | 90.8 |
| CN(c1ccc(NC(=O)Nc2cccc(Cl)c2)cc1)c1ccnc(N)n1.Cl [GW830707] | 85 | 0 | 0 | 39 | 0 | 0 | 0 | 7 | 9 | 0 | 0 | 0 | 0 | 0 | 99.5 | 7 | 0 | 0 | 18 | 0 |
| Nc1cccc(-c2ccc3c(N)n[nH]c3c2)c1 [GSK2193613] | 42 | 3 | 19 | 23 | 0 | 0 | 0 | 6 | 30 | 43 | 10 | 0 | 64 | 17 | 2 | 0 | 13 | 0 | 8 | 5 |
| O=C(Nc1n[nH]c2nc(-c3ccccc3)ccc12)C1CC1 [SB-708999] | 36 | 0 | 2 | 88 | 10 | 0 | 0 | 0 | 7 | 86 | 0 | 1 | 0 | 36 | 0 | 0 | 15 | 0 | 13 | 0 |
| Cn1cc(-c2ccc3c(c2)CCN3C(=O)Cc2cc(F)cc(F)c2F)c2c(N)ncnc21 [GSK2634140] | 88 | 3 | 8 | 29 | 0 | 3 | 9 | 0 | 36 | 16 | 0 | 24 | 16 | 0 | 87 | 0 | 17 | 0 | 13 | 47 |
| COc1cc(Nc2nccc(N3CCC(NS(=O)(=O)c4ccc(NC(C)=O)cc4)CC3)n2)cc(OC)c1OC [GSK1379825] | 31 | 0 | 19 | 24 | 0 | 0 | 0 | 0 | 17 | 2 | 0 | 23 | 39 | 7 | 19 | 0 | 3 | 8 | 0 | 21 |
| Cc1cccc(Nc2nc(N[C@H]3CCCC[C@H]3N)ncc2C(N)=O)c1.Cl [GSK986310] | 0 | 17 | 9 | 28 | 0 | 0 | 57 | 1 | 66 | 42 | 28 | 27 | 24 | 0 | 78 | 12 | 59 | 46 | 50 | 64 |
| Cl.Cl.NCC(NC(=O)c1cc(-c2cccnc2)c(-c2ccnc3[nH]ccc23)s1)c1ccccc1 (stereo not drawn) [GSK1323434] | 43 | 1 | 66 | 23 | 0 | 0 | 0 | 55 | 100 | 71 | 51 | 12 | 60 | 30 | 44 | 0 | 77 | 91.5 | 96.7 | 99 |
| CC(C)NCC(Cc1ccccc1)NC(=O)c1cc(Br)c(-c2ccnc3[nH]ccc23)s1.Cl.Cl (stereo not drawn) [GSK1383281] | 34 | 0 | 17 | 11 | 0 | 0 | 0 | 39 | 53 | 40 | 44 | 22 | 25 | 0 | 46 | 6 | 5 | 0 | 26 | 33 |
